Measured values: the supplement of paper PMC10849652
About 7,900 targets were measured; listed, in parts, are those with a hit and a random draw of the rest. About 0.6% of all pairs of compound and target were hits. Values without a mark were called inactive.

Tests used:
Test in all cases: log2 fold change, soluble protein after heating vs DMSO (PISA); higher = thermal stabilisation; K562 cells, 10 uM, 30 min; active = over 0.2 and 3.5 SD of the protein, either way, in both replicates (recomputed)
[1] = compound: CC[C@@H]1C(=O)N(C)c2cnc(Nc3ccc(C(=O)NC4CCN(C)CC4)cc3OC)nc2N1C1CCCC1
In short: (§1)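 Thermal stability values are relative to control samples and come from duplicates. They are expressed as log2 fold changes. For measurement, K562 cells (2×10^6 cells/mL) received 10 μM compound for 30 min, and aliquots were heated for 3 min over 48°C-58°C, pooled, and extracted at 4°C in PBS with 0.5% NP-40. Soluble protein, the supernatant after 21,000xg for 90 min, was quantified by TMTpro 16plex LC-MS/MS with equalised channel sums.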

volasertib = compound: CC[C@@H]1C(=O)N(C)c2cnc(Nc3ccc(C(=O)N[C@H]4CC[C@H](N5CCN(CC6CC6)CC5)CC4)cc3OC)nc2N1C(C)C [volasertib]
In short: as §1

[2] = compound: CC[C@H](C)N1C=C(C2=C(C=C(C=C21)C3=CN=C(C=C3)N4CCNCC4)C(=O)NCC5=C(C=C(NC5=O)C)C)C
In short: as §1

epoxomicin = compound: CC[C@H](C)[C@@H](C(=O)N[C@@H]([C@@H](C)O)C(=O)N[C@@H](CC(C)C)C(=O)[C@]1(CO1)C)NC(=O)[C@H]([C@@H](C)CC)N(C)C(=O)C [epoxomicin]
In short: as §1

[3] = compound: CCn1c(C(=O)N(C2CC2)C2CC2)cc2c3c(ncn3C)c(Nc3cc(C)n(C)n3)nc21
In short: as §1

[4] = compound: CCn1cc(-c2ccnc3[nH]c(-c4cccc(CN(C)C)c4)cc23)c(-c2ccc(NC(=O)N(C)C)cc2)n1
In short: as §1

[5] = compound: CN(C)CC(=O)Nc1ccc2[nH]c(=O)c3ccccc3c2c1
In short: as §1

rosiglitazone = compound: CN(CCOC1=CC=C(C=C1)C[C@H]2C(=O)NC(=O)S2)C3=CC=CC=N3 (racemic) [rosiglitazone]
In short: as §1

[6] = compound: CN1C2=C(C3=C1C(=O)N(N=C3)CC4=CC(=CC=C4)N)SC(=C2)S(=O)C
In short: as §1

[7] = compound: CN1CCC(CNc2ccc3ncc(-c4cccc(OC(F)(F)F)c4)n3n2)CC1
In short: as §1

saracatinib = compound: CN1CCN(CCOc2cc(OC3CCOCC3)c3c(Nc4c(Cl)ccc5c4OCO5)ncnc3c2)CC1 [saracatinib]
In short: as §1

sotrastaurin = compound: CN1CCN(c2nc(C3=C(c4c[nH]c5ccccc45)C(=O)NC3=O)c3ccccc3n2)CC1 [sotrastaurin]
In short: as §1

alvocidib = compound: CN1CC[C@H](c2c(O)cc(O)c3c(=O)cc(-c4ccccc4Cl)oc23)[C@H](O)C1 [alvocidib]
In short: as §1

Tubastatin A = compound: CN1CCc2c(c3ccccc3n2Cc2ccc(C(=O)NO)cc2)C1 [Tubastatin A]
In short: as §1

[8] = compound: CNC(=O)C1=CC=CC=C1NC2=NC(=NC=C2Cl)NC3=C(C=C(C=C3)N4CCOCC4)OC
In short: as §1

defactinib = compound: CNC(=O)c1ccc(Nc2ncc(C(F)(F)F)c(NCc3nccnc3N(C)S(C)(=O)=O)n2)cc1 [defactinib]
In short: as §1

rucaparib = compound: CNCc1ccc(-c2[nH]c3cc(F)cc4c3c2CCNC4=O)cc1 [rucaparib]
In short: as §1

[9] = compound: CNc1nc(-c2ccc3c(N)n[nH]c3c2)cc(N2C[C@@H](C(=O)NC3CCCCC3)CC[C@H]2C)n1
In short: as §1

encorafenib = compound: COC(=O)N[C@@H](C)CNc1nccc(-c2cn(C(C)C)nc2-c2cc(Cl)cc(NS(C)(=O)=O)c2F)n1 [encorafenib]
In short: as §1

[10] = compound: COC(=O)[C@H](CCSC)NC(=O)C1=C(C=C(C=C1)NC[C@H](CS)N)C2=CC=CC=C2
In short: as §1

Sequence of UniProt P48729 (P48729 whole entry, looked up): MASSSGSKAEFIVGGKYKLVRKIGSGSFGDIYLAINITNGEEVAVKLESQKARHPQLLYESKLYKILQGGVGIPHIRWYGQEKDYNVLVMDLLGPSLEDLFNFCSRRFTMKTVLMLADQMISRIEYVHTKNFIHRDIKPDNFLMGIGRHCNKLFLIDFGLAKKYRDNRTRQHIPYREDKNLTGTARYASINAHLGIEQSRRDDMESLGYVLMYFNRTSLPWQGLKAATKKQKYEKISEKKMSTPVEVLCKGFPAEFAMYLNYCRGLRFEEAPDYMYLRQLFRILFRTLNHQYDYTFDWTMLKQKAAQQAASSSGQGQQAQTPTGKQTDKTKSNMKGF
Sequence of UniProt Q14004 (Q14004 whole entry, looked up): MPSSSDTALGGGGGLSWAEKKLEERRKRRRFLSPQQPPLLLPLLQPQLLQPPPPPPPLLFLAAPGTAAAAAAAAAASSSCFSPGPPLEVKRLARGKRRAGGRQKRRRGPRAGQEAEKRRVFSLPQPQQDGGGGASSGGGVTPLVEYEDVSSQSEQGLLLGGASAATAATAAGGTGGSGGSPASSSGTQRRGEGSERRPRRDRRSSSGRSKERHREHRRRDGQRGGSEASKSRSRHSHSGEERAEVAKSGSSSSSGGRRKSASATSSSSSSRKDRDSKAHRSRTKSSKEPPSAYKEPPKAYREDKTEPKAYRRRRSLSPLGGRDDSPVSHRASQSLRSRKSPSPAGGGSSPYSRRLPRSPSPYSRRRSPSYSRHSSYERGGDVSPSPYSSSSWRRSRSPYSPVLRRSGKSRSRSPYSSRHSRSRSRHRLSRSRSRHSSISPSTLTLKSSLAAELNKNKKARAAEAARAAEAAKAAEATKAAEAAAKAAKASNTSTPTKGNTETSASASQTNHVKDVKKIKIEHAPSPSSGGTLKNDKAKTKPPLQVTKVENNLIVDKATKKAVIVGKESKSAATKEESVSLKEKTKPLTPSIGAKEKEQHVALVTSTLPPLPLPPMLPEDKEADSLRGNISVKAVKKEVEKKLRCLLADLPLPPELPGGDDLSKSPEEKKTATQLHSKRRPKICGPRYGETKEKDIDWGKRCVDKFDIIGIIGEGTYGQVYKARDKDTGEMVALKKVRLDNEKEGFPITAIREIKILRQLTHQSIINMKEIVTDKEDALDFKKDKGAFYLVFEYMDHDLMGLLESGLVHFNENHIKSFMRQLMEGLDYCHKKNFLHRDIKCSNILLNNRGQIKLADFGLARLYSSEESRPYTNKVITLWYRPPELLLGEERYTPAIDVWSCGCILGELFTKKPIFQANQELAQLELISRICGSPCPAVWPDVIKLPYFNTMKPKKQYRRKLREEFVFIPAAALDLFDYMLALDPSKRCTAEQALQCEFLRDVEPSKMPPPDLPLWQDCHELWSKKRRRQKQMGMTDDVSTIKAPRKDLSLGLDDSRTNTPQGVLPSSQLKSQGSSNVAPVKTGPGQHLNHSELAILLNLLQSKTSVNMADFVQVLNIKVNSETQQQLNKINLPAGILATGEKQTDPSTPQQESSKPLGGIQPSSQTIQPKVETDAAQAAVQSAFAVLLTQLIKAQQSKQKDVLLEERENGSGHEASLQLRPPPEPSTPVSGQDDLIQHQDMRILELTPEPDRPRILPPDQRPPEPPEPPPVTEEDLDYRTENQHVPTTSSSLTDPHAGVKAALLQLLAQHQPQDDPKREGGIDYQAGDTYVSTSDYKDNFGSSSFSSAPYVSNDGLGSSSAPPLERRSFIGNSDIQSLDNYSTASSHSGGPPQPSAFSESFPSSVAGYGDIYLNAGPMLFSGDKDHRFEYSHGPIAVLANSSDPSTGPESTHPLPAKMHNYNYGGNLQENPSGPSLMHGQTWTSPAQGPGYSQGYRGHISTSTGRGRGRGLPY
Sequence of UniProt P50750 (P50750 whole entry, looked up): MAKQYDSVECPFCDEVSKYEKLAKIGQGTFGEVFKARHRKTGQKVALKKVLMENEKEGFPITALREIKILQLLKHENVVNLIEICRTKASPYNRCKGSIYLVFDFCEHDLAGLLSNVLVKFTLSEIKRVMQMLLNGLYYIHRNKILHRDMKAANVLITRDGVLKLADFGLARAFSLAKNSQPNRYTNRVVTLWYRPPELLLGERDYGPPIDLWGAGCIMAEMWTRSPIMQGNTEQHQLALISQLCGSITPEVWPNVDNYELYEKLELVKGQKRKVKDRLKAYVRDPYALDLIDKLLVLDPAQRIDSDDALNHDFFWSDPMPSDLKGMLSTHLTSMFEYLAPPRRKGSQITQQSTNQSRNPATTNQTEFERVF
Sequence of UniProt P55060 (P55060 whole entry, looked up): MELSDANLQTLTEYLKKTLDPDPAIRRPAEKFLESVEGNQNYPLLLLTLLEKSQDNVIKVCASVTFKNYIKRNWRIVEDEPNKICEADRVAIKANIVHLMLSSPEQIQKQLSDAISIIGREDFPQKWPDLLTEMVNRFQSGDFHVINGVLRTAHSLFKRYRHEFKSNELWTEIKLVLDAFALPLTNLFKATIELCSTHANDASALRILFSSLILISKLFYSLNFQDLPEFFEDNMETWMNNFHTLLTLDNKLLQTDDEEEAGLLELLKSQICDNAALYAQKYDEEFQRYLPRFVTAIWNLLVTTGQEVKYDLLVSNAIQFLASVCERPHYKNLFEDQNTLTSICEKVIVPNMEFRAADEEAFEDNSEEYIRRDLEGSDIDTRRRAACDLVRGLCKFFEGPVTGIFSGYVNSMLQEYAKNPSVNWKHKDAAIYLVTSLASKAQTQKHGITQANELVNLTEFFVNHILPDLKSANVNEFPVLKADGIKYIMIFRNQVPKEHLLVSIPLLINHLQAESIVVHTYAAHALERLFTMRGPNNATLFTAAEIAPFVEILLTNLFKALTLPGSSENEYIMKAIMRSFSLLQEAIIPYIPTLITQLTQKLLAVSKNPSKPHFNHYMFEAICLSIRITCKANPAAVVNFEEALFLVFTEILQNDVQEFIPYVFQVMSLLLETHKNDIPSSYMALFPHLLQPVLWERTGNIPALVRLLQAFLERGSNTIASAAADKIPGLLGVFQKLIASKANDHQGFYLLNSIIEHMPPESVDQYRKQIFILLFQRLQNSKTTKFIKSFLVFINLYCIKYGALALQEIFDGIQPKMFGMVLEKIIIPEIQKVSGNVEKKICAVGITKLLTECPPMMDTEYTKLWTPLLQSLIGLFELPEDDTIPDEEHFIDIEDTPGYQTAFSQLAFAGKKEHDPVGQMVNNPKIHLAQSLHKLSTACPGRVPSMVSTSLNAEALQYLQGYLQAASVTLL
Sequence of UniProt Q8IWX8 (Q8IWX8 whole entry, looked up): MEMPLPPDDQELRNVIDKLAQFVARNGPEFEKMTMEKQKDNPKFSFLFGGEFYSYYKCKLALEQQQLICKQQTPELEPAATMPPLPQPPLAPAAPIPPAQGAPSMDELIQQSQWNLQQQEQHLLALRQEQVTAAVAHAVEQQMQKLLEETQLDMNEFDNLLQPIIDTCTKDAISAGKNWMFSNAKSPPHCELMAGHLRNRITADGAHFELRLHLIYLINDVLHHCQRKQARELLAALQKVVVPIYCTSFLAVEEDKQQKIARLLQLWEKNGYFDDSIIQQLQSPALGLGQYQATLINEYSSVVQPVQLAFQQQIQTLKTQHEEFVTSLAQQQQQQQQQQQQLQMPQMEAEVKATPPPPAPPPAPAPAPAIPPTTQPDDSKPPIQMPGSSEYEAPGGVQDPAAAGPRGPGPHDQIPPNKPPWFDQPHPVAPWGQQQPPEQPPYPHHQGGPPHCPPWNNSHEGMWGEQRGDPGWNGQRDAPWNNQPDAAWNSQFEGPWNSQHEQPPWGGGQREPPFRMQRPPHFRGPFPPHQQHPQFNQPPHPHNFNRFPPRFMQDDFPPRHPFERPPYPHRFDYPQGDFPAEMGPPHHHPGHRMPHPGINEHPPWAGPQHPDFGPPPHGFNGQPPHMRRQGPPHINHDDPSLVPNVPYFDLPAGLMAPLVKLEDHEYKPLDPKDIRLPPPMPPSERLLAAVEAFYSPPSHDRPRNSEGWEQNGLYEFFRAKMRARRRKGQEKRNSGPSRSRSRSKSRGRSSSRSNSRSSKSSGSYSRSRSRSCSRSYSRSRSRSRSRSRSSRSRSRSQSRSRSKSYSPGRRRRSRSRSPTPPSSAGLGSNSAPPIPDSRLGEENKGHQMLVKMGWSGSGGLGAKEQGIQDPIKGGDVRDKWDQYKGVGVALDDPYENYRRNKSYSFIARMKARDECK
Sequence of UniProt O76031 (O76031 whole entry, looked up): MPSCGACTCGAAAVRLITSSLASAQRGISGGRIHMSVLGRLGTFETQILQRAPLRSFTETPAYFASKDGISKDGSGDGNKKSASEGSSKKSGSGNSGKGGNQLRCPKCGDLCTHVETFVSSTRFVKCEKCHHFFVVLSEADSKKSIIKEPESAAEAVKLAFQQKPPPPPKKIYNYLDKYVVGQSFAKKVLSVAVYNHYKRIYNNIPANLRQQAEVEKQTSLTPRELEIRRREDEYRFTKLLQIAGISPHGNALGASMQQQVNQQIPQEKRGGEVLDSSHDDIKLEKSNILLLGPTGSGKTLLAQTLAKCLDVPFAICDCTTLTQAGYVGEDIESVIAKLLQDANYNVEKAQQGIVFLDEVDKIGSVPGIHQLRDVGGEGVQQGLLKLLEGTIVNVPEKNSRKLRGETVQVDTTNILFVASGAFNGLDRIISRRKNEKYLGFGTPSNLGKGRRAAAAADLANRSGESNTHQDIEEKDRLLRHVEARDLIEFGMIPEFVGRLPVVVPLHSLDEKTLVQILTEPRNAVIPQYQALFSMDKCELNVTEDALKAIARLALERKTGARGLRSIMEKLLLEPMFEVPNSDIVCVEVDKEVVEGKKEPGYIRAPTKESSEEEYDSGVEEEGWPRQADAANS
Sequence of UniProt Q8NHZ8 (Q8NHZ8 whole entry, looked up): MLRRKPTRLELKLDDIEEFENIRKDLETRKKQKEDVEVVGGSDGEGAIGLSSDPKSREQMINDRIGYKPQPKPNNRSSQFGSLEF
Sequence of UniProt Q96MX0 (Q96MX0 whole entry, looked up): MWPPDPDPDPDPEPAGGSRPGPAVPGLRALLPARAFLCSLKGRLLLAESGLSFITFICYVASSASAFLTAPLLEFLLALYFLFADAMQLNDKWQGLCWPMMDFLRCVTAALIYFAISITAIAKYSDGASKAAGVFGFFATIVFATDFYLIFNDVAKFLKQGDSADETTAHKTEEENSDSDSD

Target	log2 fold change [1]	log2 fold change (volasertib)	log2 fold change [2]	log2 fold change (epoxomicin)	log2 fold change [3]	log2 fold change [4]	log2 fold change [5]	log2 fold change (rosiglitazone)	log2 fold change [6]	log2 fold change [7]	log2 fold change (saracatinib)	log2 fold change (sotrastaurin)	log2 fold change (alvocidib)	log2 fold change (Tubastatin A)	log2 fold change [8]	log2 fold change (defactinib)	log2 fold change (rucaparib)	log2 fold change [9]	log2 fold change (encorafenib)	log2 fold change [10]
CDK13 (UniProt Q14004)	0.025	0.09	0.034	-0.032	0.087	0.018	0.004	-0.002	0.233	-0.047	-0.133	-0.121	-0.061	0.042	-0.071	-0.01	0.06	-0.129	0.104	0.036
CALB1 (UniProt P05937)	-0.123	-0.092	-0.007	0.043	0.003	0.05	0.016	0.027	-0.039	-0.282 (active)	0.033	0.008	0.034	-0.026	0.02	0.013	-0.07	-0.14	0.023	0.021
CSTF3 (UniProt Q12996)	0.061	0.091	-0.028	-0.029	0	-0.038	-0.002	0.003	-0.048	0.13	0.001	0.045	0.078	-0.08	0.043	0.173	0.088	-0.051	-0.022	0.002
C4orf33 (UniProt Q8N1A6)	0.044	0.066	0.007	-0.084	-0.034	-0.062	-0.007	0.155	0.009	-0.027	-0.027	-0.091	-0.07	-0.024	0.048	-0.071	0.091	0.013	-0.076	0.042
CHCHD4 isoform 2 (UniProt Q8N4Q1)	-0.009	-0.125	-0.096	-0.186	-0.034	0.231	-0.023	-0.007	-0.107	0.795 (active)	0.277	0.003	-0.14	0.061	0.199	-0.049	-0.007	0.202	-0.046	-0.034
CHERP (UniProt Q8IWX8)	-0.162	-0.888 (active)	-0.014	0.064	-0.024	0.022	0.041	-0.004	0.102	-0.05	0.045	-0.167	-0.143	0.119	-0.006	-0.29	0.022	-0.046	0.058	0.002
CSE1L (UniProt P55060)	-0.209 (active)	-0.403 (active)	0.047	0.03	0.002	-0.068	0.008	0.047	-0.095	-0.181	0.032	-0.076	-0.069	-0.033	0.016	-0.092	-0.059	-0.057	0.022	-0.013
COCH (UniProt O43405)	0.117	-0.08	-0.065	-0.153	0.054	0.075	-0.127	-0.056	0.007	0.076	0.126	0.01	0.029	-0.036	0.031	0.1	0.011	-0.139	-0.074	0.05
CNTN4 (UniProt Q8IWV2)	-0.016	-0.14	-0.084	0.149	-0.208	-0.157	0	-0.021	-0.077	-0.102	-0.026	-0.033	-0.065	0.256	-0.225	-0.06	-0.01	-0.016	-0.082	0.004
CNN2 (UniProt Q99439)	-0.149	-0.354 (active)	0.058	0.106	-0.044	0.03	0.023	0.063	0.012	-0.055	0.004	-0.161	-0.024	0	-0.003	-0.087	-0.008	-0.077	0.023	0
CDK9 isoform 2 (UniProt P50750)	-0.01	0.078	0.064	-0.06	0.016	-0.092	-0.042	-0.019	0.178	0.205	-0.028	-0.018	0.405 (active)	0.01	-0.07	0.03	0.084	0.036	0.079	-0.091
CBR1 (UniProt P16152)	-0.001	-0.041	-0.017	0.06	-0.006	0	0.005	0.013	-0.077	0.077	0.02	-0.005	-0.098	-0.059	0.011	-0.041	-0.01	-0.003	-0.024	0.004
COX7C (UniProt P15954)	0.035	-0.163	-0.114	0.203	-0.01	0.095	-0.058	-0.025	-0.026	-0.052	0.026	0.028	–	0.03	0.007	0.031	0.011	-0.054	-0.06	0.047
CSNK1A1 (UniProt P48729)	-0.011	-0.117	0.057	0.046	-0.016	0.008	-0.179	-0.028	0.072	-0.067	-0.028	0.011	0.146	0.115	–	0.058	0.128	0.042	0.037	-0.016
CMTM3 (UniProt Q96MX0)	0.066	-0.088	-0.061	0.075	-0.009	0.057	0.02	-0.324 (active)	0.048	-0.122	-0.006	-0.01	-0.022	-0.012	-0.019	-0.096	0.129	-0.075	-0.072	0.05
C4A (UniProt P0C0L4)	-0.147	-0.216	-0.048	-0.316	-0.079	0.197	0	0.154	0.223	-0.32	0.108	0.268	0.052	-0.039	-0.021	0.072	-0.075	-0.188	-0.047	-0.039
CERT isoform 3 (UniProt Q9Y5P4)	0.06	0.044	0.07	0.058	-0.023	-0.057	-0.019	-0.017	-0.127	0.279 (active)	0.033	0.014	0.002	-0.105	0.131	-0.097	-0.009	0.116	-0.015	0.047
CDC26 (UniProt Q8NHZ8)	0.06	0.037	-0.068	-0.031	0.085	0.003	0.158	-0.008	0.107	0.131	0.032	-0.022	0.026	0	-0.032	-0.11	0.112	-0.013	-0.051	-0.234
CEMIP2 (UniProt Q9UHN6)	-0.209	-0.364	-0.142	0.058	-0.184	-0.088	-0.049	0.003	0.032	0.123	-0.104	–	-0.055	-0.005	0.032	0.017	0.046	-0.026	-0.1	0.029
CDK16 isoform 2 (UniProt Q00536)	-0.049	-0.316	-0.014	0.02	-0.113	0.001	0.041	0.061	-0.074	0.135	-0.014	0.246	–	0.014	0.027	0.236	0.278	-0.102	0.016	-0.146
CASP8 isoform 9 (UniProt Q14790)	0.025	-0.489 (active)	0.065	0.052	0.025	-0.019	0	-0.034	-0.026	-0.082	-0.032	-0.019	–	0.115	0.053	-0.1	0.011	0.04	0.044	0.037
CLPX (UniProt O76031)	0.039	0.192	-0.06	-0.019	-0.03	-0.022	0.026	-0.009	-0.01	0.072	0.014	0.014	0.039	0.025	-0.016	-0.027	0.034	-0.038	-0.013	-0.01
COPS4 (UniProt Q9BT78)	-0.045	-0.007	0.013	0.047	0.001	-0.022	0.023	0.018	-0.092	-0.007	0.028	0.008	-0.071	-0.011	-0.005	-0.015	0.004	-0.006	-0.001	-0.007
CHST11 (UniProt Q9NPF2)	-0.215	-0.187	-0.078	0.011	0.043	-0.017	-0.045	-0.044	–	0.022	–	-0.02	-0.049	0.08	0.079	-0.003	0.083	–	0.177	-0.048
